Only some compounds are listed: those with a hit (about 10% of all), similar ones and a draw of the others.
Pf growth 96h – P. falciparum growth inhibition at 96 hours; P. falciparum luciferase reporter growth, 96 h; Potency, µM (series often up to 28.7 µM), inactives show at the top dose activity change, negative = inhibition, usual class: inhibitors; 320,000 tested, 6.9% active; AID 504834; active means well fitted inhibition curve with a large enough effect; inconclusive means small, poorly fitted or top-dose-only effect, or another doubt; inactive means no such curve, though single readings can be large or run the other way; further: on the % scale 0 is the no-effect control and ±100 the full control effect
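Two parasite generations (96 h, 37 C, 5% CO2) of compound exposure in infected erythrocytes (0.05% parasitemia, 2% hematocrit). Luciferase-reporter P. falciparum; decreased luminescence indicates inhibited growth, aimed at apicoplast-acting delayed death.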
SARS PLpro yeast – blocks SARS-CoV papain-like protease in a yeast assay; S. cerevisiae expressing SARS-CoV PLpro, growth rescue; 330,000 tested, 0.19% active; Potency, µM (titrated, usually from 32.9 µM), inactives show at the highest dose activity, positive = growth rescue, most hits filed as activators; further: 0% is about no effect; nearly all actives have a fitted effect of over 55% in size
NS1 inh – inhibitors of influenza NS1 protein function; AID 2326; Potency, µM (highest dose often 46.1 µM), without a hit: at the top dose activity, positive = more growth; 270,000 tested, 0.4% active; further: actives are rising curves; nearly all actives have a fitted effect of over 50% in size
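In this qHTS, NS1 from influenza A is expressed in budding yeast, where it slows growth. Cells are switched from glucose to 2% galactose medium (pH 6.0, -URA), treated with compound, and growth recovery is read at OD600.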
Pf growth 48h – inhibits P. falciparum growth in the first generation, 48 h. P. falciparum luciferase growth in erythrocytes, 48 h. Potency, µM (series often up to 28.7 µM), for the others: top-dose activity change, negative = inhibition, hits mostly inhibitors. 310,000 tested, 5.9% active. AID 504832; active means well fitted inhibition curve with a large enough effect; inconclusive means small, poorly fitted or top-dose-only effect, or another doubt; inactive means no such curve, though single readings can be large or run the other way; further: on the % scale 0 is the no-effect control and ±100 the full control effect
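A one-generation exposure of luciferase-tagged malaria parasites in RPMI 1640/Albumax erythrocyte culture, 37 C and 5% CO2. Inhibition is inferred from decreased luminescence after adding detection reagent.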
* hit, by the source's call. Unless noted, the call rests on the fitted dose curve. Potency means the concentration at half of the fitted maximal effect.

For CCN(CC)CCNc1c2c(c(C#N)c3nc4ccccc4n13)CCCC2 the results were SARS PLpro yeast -33.2%, NS1 inh -12.3% and Pf growth 48h 10.4µM*.
For c1ccc(Cc2noc(CN3CCN(Cc4ccc5c(c4)OCO5)CC3)n2)cc1 the results were Pf growth 96h -23.2%, SARS PLpro yeast -1.5%, NS1 inh -0.6% and Pf growth 48h -11.5%.
For CSc1ccc(CNC(=O)Cn2nc(C)c3c(C)n(-c4ccc(C)cc4)nc3c2=O)cc1 the results were Pf growth 96h 2.62µM*, SARS PLpro yeast -2.1%, NS1 inh -8.6% and Pf growth 48h 32.2%.
For CCOC(=O)Cn1c(=O)oc2cc(S(=O)(=O)NCc3ccccn3)ccc21 the results were Pf growth 96h 11.7µM*, SARS PLpro yeast 2.0% and NS1 inh 4.9%.
O=C(CC1SC(N2CCOCC2)=NC1=O)Nc1ccccc1Cl (stereo not drawn) was read as Pf growth 96h 4.8%, SARS PLpro yeast 4.3% and Pf growth 48h 31.1%.
`CCCNCC1C(Oc2ccc(Cl)cc2)C(=O)N1c1ccccc1C` (stereo not drawn) gave Pf growth 96h 7.3%, SARS PLpro yeast -8.1%, NS1 inh -15.8% and Pf growth 48h 10.4µM*.
Cc1nc(SCc2ccccc2F)c2oc3ccccc3c2n1 was read as Pf growth 96h 8.28µM*, SARS PLpro yeast 1.2%, NS1 inh -1.4% and Pf growth 48h inconclusive.
Screening CCOC(=O)c1c(C)oc2c1c(/C=N/c1ccccn1)c(O)c1ccccc12 returned NS1 inh 25.2%.
Screening Cn1c2ccccc2c(=O)c2c(=O)n(-c3ccccc3)c(-c3ccc(C(C)(C)C)cc3)nc21 returned Pf growth 96h 2.62µM*, SARS PLpro yeast 0.1%, NS1 inh 3.4% and Pf growth 48h 1.85µM*.
For CCN(Cc1ccccc1)S(=O)(=O)c1cc(C(=O)NC2CCCCCC2)ccc1OC the results were Pf growth 96h inconclusive, SARS PLpro yeast 4.6%, NS1 inh 25.5% and Pf growth 48h inconclusive.
For COc1cc2c(cc1OC)CN(Cc1ccccc1)CC2 the results were Pf growth 96h inconclusive, SARS PLpro yeast 2.7%, NS1 inh 6.0% and Pf growth 48h 1.5%.
O=C(O)C(Cc1ccc(F)cc1)c1ccccc1 (stereo not drawn) was read as Pf growth 96h 3.29µM*, SARS PLpro yeast -0.5%, NS1 inh -29.5% and Pf growth 48h 47.0%.
For Cc1ccc(-n2c(C)cc(C(=O)CSc3n[nH]c(N)n3)c2C)cc1 the results were Pf growth 96h 3.29µM*, SARS PLpro yeast -5.4%, NS1 inh 13.3% and Pf growth 48h inconclusive.
For N#CC1=C2N=C(N)c3ccccc3N2C2=C(C(=O)CCC2)C1c1ccc(Cl)cc1 (stereo not drawn) the results were Pf growth 96h 6.2%, SARS PLpro yeast 9.8%, NS1 inh inconclusive and Pf growth 48h inconclusive.
Screening S=C1NC2(CCCCC2)Cc2ccccc21 returned Pf growth 96h 11.7µM*, SARS PLpro yeast -39.7%, NS1 inh -46.8% and Pf growth 48h inconclusive.
CCN(CC(=O)Nc1ccc(OC)cc1)CC(=O)Nc1sc2c(c1C(=O)OC)CCCC2 was read as Pf growth 96h -70.4%, SARS PLpro yeast -3.7% and Pf growth 48h inconclusive.
`COc1cc(C2CC(=O)Oc3c(C(CCN4CCOCC4)c4ccc(N(C)C)cc4)c(OC)cc(OC)c32)cc(OC)c1OC` (stereo not drawn) gave Pf growth 96h inconclusive, SARS PLpro yeast 0.5%, NS1 inh -55.7% and Pf growth 48h 11.7µM*.
O=C(NCCN1CCOCC1)c1ccc2c(c1)N(Cc1ccc(Cl)cc1)C(=O)CS2 was read as Pf growth 96h inconclusive, SARS PLpro yeast 0.6%, NS1 inh -0.6% and Pf growth 48h -23.7%.
For CN(C)CC/C=C1\c2ccccc2COc2ccccc21 the results were Pf growth 96h inconclusive, SARS PLpro yeast -25.7%, NS1 inh -14.6% and Pf growth 48h inconclusive.
CC(OC(=O)Cc1ccccc1[N+](=O)[O-])C(=O)NC(=O)NC1CCCCC1 (stereo not drawn) was read as Pf growth 96h 32.3%, SARS PLpro yeast -4.7% and Pf growth 48h 29.4%.
`COCCn1c(C)cc(C2=NNC(=Nc3ccccc3F)SC2)c1C` gave Pf growth 96h 3.7µM*, SARS PLpro yeast -5.8% and NS1 inh 22.2%.
`CCOC(=O)/C(C#N)=C/c1ccc(OCC(=O)Nc2cc(C)ccc2C)c(OC)c1` gave Pf growth 96h inconclusive, SARS PLpro yeast 8.5%, NS1 inh 1.1% and Pf growth 48h 20.3%.
For NCC(c1ccc(Cl)cc1Cl)c1c[nH]c2ccccc12 (stereo not drawn) the results were Pf growth 96h inconclusive, SARS PLpro yeast -2.9%, NS1 inh 1.1% and Pf growth 48h inconclusive.
CCC1Nc2ncnc(N3CCN(c4ccccc4)CC3)c2N(Cc2ccc(OC)cc2)C1=O (stereo not drawn) was read as Pf growth 96h 11.7µM*, SARS PLpro yeast 5.8% and Pf growth 48h 11.7µM*.
